Test results: article PMC5540273 (PLoS ONE, 2017)

Tests used:
Conditions in all cases: concentration: 1 μM, replicates: in singlicate; n = 1
[1] = tested on: NEK7
[2] = tested on: NEK9
[3] = tested on: T1, NIK
T1 construct: gene MAP3K14

[4] = tested on: T2, NIM1
T2 construct: gene MGC42105

[5] = tested on: NLK
[6] = tested on: T3, OSR1
T3 construct: gene OXSR1

[7] = tested on: PAK1
[8] = tested on: PAK2
[9] = tested on: PAK3
[10] = tested on: PAK4
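Further: KINOMEscan kinase panel screen.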

Row | Compound | %Inh [1] | %Inh [2] | %Inh [3] | %Inh [4] | %Inh [5] | %Inh [6] | %Inh [7] | %Inh [8] | %Inh [9] | %Inh [10]
1 | CS(=O)(=O)c1ccc(-c2c(-c3ncn[nH]3)sc(N3CCOCC3)c2C#N)cc1 | 0% | 0% | 0% | 21% | 0% | 0% | 2% | 10% | 6% | 5%
2 | Cl.NC(=O)c1cccc(Nc2nccc(Nc3ccc(Oc4cccc(Cl)c4)c(Cl)c3)n2)c1 [GW659008] | 16% | 3% | 27% | 29% | 21% | 8% | 9% | 9% | 33% | 0%
3 | O=C(Nc1ccc2c(c1)OCO2)NC1CCN(c2ccnc(Nc3ccc(F)cc3)n2)C1 (stereo not drawn) [GSK1379724] | 0% | 0% | 0% | 46% | 12% | 0% | 18% | 37% | 0% | 0%
4 | O=c1cc(N2CCOCC2)nc2n(Cc3cccc(Cl)c3Cl)ccn12 [GSK2286295] | 0% | 27% | 32% | 0% | 28% | 14% | 22% | 11% | 0% | 0%
5 | Clc1cc(Cl)cc(Nc2ccnc(Nc3cc(Cl)cc(Cl)c3)n2)c1 [GSK175726] | 0% | 7% | 0% | 0% | 17% | 0% | 12% | 0% | 0% | 6%
6 | Cl.Oc1ccc(-c2nc(-c3ccccc3)[nH]c2-c2ccncc2)cc1 [SB-428218] | 0% | 0% | 74% | 38% | 45% | 0% | 55% | 55% | 20% | 0%
7 | Nc1nc(-c2nccs2)c(-c2ccnc3ccccc23)s1 [GW693542] | 0% | 12% | 0% | 5% | 38% | 6% | 0% | 1% | 9% | 0%
8 | Cc1c(Cn2ccn3c(=O)cc(N4CCOCC4)nc23)cccc1C(F)(F)F [GSK2289044] | 4% | 20% | 0% | 7% | 27% | 8% | 16% | 8% | 13% | 0%
9 | Nc1ncnc2[nH]c(-c3ccccc3)nc12 [AH5015] | 7% | 1% | 50% | 21% | 0% | 17% | 30% | 48% | 100% | 0%
10 | O=C(Nc1n[nH]c2nc(-c3nccs3)c(Br)cc12)C1CCCC1 [SB-742609] | 5% | 0% | 33% | 0% | 31% | 7% | 16% | 21% | 17% | 0%
11 | COc1cc(Nc2nccc(N3CCC(NC(=O)Nc4cc(C)ccc4C)C3)n2)cc(OC)c1OC (stereo not drawn) [GSK1379762] | 54% | 32% | 32% | 27% | 0% | 9% | 11% | 4% | 29% | 0%
12 | CCCc1ccc(S(=O)(=O)NC2CCN(c3ccnc(Nc4ccc(F)cc4)n3)C2)cc1 (stereo not drawn) [GSK1379715] | 0% | 0% | 23% | 18% | 0% | 17% | 0% | 2% | 3% | 0%
13 | CCn1c(-c2ccccn2)nc2cnccc21 [SB-736398] | 0% | 0% | 24% | 34% | 0% | 0% | 22% | 24% | 31% | 0%
14 | Cc1cc(N2Cc3ccccc3C2)nc(Nc2ccc(S(=O)(=O)N3CCOCC3)cc2)n1.Cl [GSK1669917] | 0% | 0% | 0% | 6% | 7% | 0% | 8% | 3% | 0% | 0%
15 | C[C@@H]1CCCCN1c1cc(-c2ccc3c(N)n[nH]c3c2)nc(N)n1 [GSK2258759] | 0% | 0% | 7% | 0% | 23% | 0% | 6% | 0% | 0% | 0%
16 | Cc1ccccc1-n1cnc2c(N)ncnc21 [SKF-97510] | 12% | 0% | 0% | 0% | 15% | 0% | 15% | 11% | 25% | 0%
17 | COc1ccccc1-c1ccc2c(NC(=O)C3CC3)n[nH]c2n1 [SB-711239] | 6% | 5% | 0% | 19% | 15% | 64% | 5% | 0% | 7% | 12%
18 | Cc1cccc(-c2nc(Nc3cccc(C(N)=O)c3)c3ccccc3n2)n1 [GW876019] | 0% | 15% | 0% | 0% | 0% | 0% | 16% | 21% | 49% | 17%

Row | Compound | %Inh [1] | %Inh [2] | %Inh [3] | %Inh [4] | %Inh [5] | %Inh [6] | %Inh [7] | %Inh [8] | %Inh [9] | %Inh [10]
19 | O=C(Nc1n[nH]c2nc(-c3nccs3)c(Br)cc12)C1CC1 [SB-742251] | 0% | 0% | 44% | 0% | 0% | 7% | 2% | 16% | 20% | 0%
20 | COc1ccccc1CNC(=O)c1cc(C(=O)c2ccccc2C)c[nH]1 [GSK364507] | 6% | 15% | 12% | 16% | 40% | 8% | 6% | 1% | 0% | 0%
21 | COc1cc2nccc(Nc3ccc(NC(=O)c4ccc(C)cc4)c(O)c3)c2cc1OC.Cl [GW440132] | 0% | 14% | 15% | 7% | 0% | 17% | 0% | 0% | 22% | 0%
22 | Cn1ccc2ncnc(Oc3cccc(C(=O)Nc4ccccc4)c3)c21 | 0% | 0% | 0% | 0% | 4% | 0% | 0% | 0% | 9% | 21%
23 | Cc1cccc(-c2nc(C)cc(Nc3ccncc3)n2)n1 [GSK257997] | 0% | 46% | 10% | 6% | 30% | 10% | 44% | 41% | 32% | 23%
24 | CS(=O)(=O)c1ccc(-c2nc3n(c2-c2ccncc2)CCC3)cc1 [SKF-105942] | 0% | 0% | 3% | 17% | 0% | 0% | 19% | 26% | 0% | 0%
25 | COC(=O)c1c(-c2ccccc2)c2cc(OC)ccc2c(=O)n1Cc1ccccc1 | 0% | 7% | 0% | 0% | 0% | 0% | 31% | 27% | 44% | 9%
26 | Cc1ccc(-c2cc(-c3c[nH]nc3-c3ccccn3)ccn2)cc1 [GW684088] | 0% | 0% | 47% | 17% | 22% | 5% | 14% | 18% | 0% | 19%
27 | Fc1cccc(COc2nnc(-c3ccc4c(c3)CCO4)o2)c1 | 19% | 3% | 0% | 0% | 6% | 0% | 27% | 55% | 16% | 15%
28 | Cc1csc(-c2nc(Nc3ccncc3)c3ccccc3n2)n1 [GW869640] | 0% | 16% | 32% | 40% | 64% | 17% | 12% | 56% | 28% | 9%
29 | CN1C(=O)C(Nc2ccc(Cl)c(C(=O)O)c2)=C(c2ccc(Cl)cc2)C1=O [SB-404290] | 15% | 10% | 0% | 9% | 17% | 13% | 0% | 18% | 22% | 0%
30 | COc1cccc(NC(=O)NC2CCN(c3ccnc(Nc4ccc(F)cc4)n3)C2)c1 (stereo not drawn) [GSK1379721] | 16% | 35% | 2% | 14% | 0% | 4% | 0% | 0% | 0% | 0%
31 | CC(=O)Nc1nc2cnc(Nc3cc(NC(=O)c4cccc(CCC#N)c4)ccc3C)nc2s1 | 6% | 0% | 0% | 0% | 0% | 0% | 0% | 0% | 7% | 5%
32 | CCn1c(-c2cccnc2O)nc2cnccc21 [SB-736715] | 0% | 0% | 27% | 0% | 0% | 0% | 0% | 0% | 0% | 32%
33 | Cc1cccc(-c2nc(Nc3ccncc3)c3ccccc3n2)n1 [GW855857] | 0% | 0% | 0% | 0% | 47% | 0% | 0% | 0% | 0% | 0%
34 | CN(C)CCN(C)C(=O)c1cc(-c2ccncc2)c(-c2ccc(Cl)c(O)c2)o1.Cl.Cl [SB-710397] | 0% | 0% | 16% | 35% | 76% | 4% | 6% | 0% | 16% | 0%
35 | Cl.O=C(Nc1cccc(-c2nn3ncccc3c2-c2ccnc(Nc3cccnc3)n2)c1)c1c(F)cccc1F [GSK312879] | 7% | 0% | 24% | 11% | 15% | 23% | 15% | 19% | 9% | 0%
36 | Fc1cc(Cl)ccc1Nc1ccnc2cc(I)ccc12 [GW551191] | 0% | 5% | 7% | 19% | 59% | 6% | 18% | 9% | 14% | 0%
